From PubChem BioAssay
aSyn UTR act – Activators working through SNCA 5'UTR binding (MLPCN). alpha-synuclein 5'UTR reporter, activators screen. activity score, % (tested at 7.5 µM), hits read low. 7.1% of 300,000 active. AID 1814; in the data active = activity score below about -60%
Active calls of the source: *. A selection follows.

SMILES	aSyn UTR act
CCS(=O)(=O)N1N=C(c2cccs2)CC1c1cc2cc(C)ccc2nc1Cl (configuration not stated)	-67.0*
C#Cc1cccc(NC(=O)c2ccc(Cl)cc2Cl)c1	-185.2*
Cc1cc(N2CCN(C)CC2)nc2ccc(NC(=S)N3CCCCC3)cc12	-84.7*
Cc1cc2nn(-c3ccccc3)nc2cc1NC(=O)c1cccs1	-195.6*
O=C(/C=C/Nc1ccccc1)c1ccc(Cl)cc1Cl	-122.1*
O=C(/C=C/c1cccc(F)c1)c1ccc(N2CCOCC2)cc1	-80.4*
Cc1ccc(C(=O)/C=C2\NCC(C)NC2=O)cc1 (configuration not stated)	59.0
COc1ccc(-c2csc(NC(=O)c3ccco3)n2)cc1	-240.7*
Cn1c(SCc2ccc(Br)cc2)nnc1-c1ccccn1	-92.9*
CC(=O)c1cccc(NC(=O)NCc2ccccn2)c1	-166.9*
O=C(Nc1ccc(Br)cc1)c1cc2ccccn2n1	-116.8*
CCc1ccc(-c2csc(-c3c[nH]c4ccccc34)n2)cc1	-307.9*
CC(C)(C)n1cnc2cc(NC(=O)c3ccc(Cl)cc3)ccc21	-138.1*
Cc1ccc(NC(=O)CCOc2ccccc2)cc1	-203.2*
CCC(CO)Nc1ncnc2c1cnn2-c1ccc(OC)cc1 (configuration not stated)	-74.8*
O=C1NC(=O)/C(=C/c2ccc(O)cc2)S1	-91.5*
COc1ccc(C(=O)Nc2nc3ccccc3[nH]2)cc1	70.7
Clc1ccc(-c2cn3c(n2)CCC3)cc1	-192.2*
Cc1[nH]n(C(N)=S)c(=O)c1N=Nc1cccc(Cl)c1	-126.4*
C/C(=N\Nc1nc(-c2ccccc2)cs1)c1cccs1	-279.8*
Cc1ccc2c(Cl)c(C(=O)N/N=C/c3cccn3C)sc2c1	-134.9*
CC(C)(O)C#Cc1ccc(C(=O)Nc2ccc3c(c2)OCO3)s1	-143.4*
COc1ccc(-c2cc(=O)c3c(O)c(OC)c(O)cc3o2)cc1	70.2
COc1cc(Cl)ccc1OCc1cc(C(=O)N(C)CC2CCCCO2)no1 (configuration not stated)	-138.9*
Cc1nc(NC(=O)c2cc3c(s2)CCCCC3)sc1C(=O)N(C)C	-175.3*
SMILES	aSyn UTR act
COc1cccc(CNC(=O)CCS(=O)(=O)c2ccc3c(c2)NC(=O)CO3)c1	98.7
CCOc1ccc(/C=N/n2c(C)nc3ccccc3c2=O)cc1	-66.7*
COc1ccc(C(=O)c2ccc(OC)cc2O)c(O)c1	-119.5*
COc1ccc(C(=O)Nc2nc3ccccc3s2)cc1OC	-211.6*
Nc1ccccc1C(=O)NNC(=O)C(=O)/C=C(\O)c1ccccc1	-138.9*
CCN1CCN(c2ncnc3c2cnn3-c2ccccc2)CC1	-98.1*
NC(=O)c1ccsc1NC(=O)c1coc2ccccc2c1=O	-156.2*
CC(C)(C)C(=O)Nc1nc2cc3c(cc2s1)OCO3	-144.3*
COc1ccc(/C=C2\SC(=S)N(CCCC(=O)NNC(=O)c3ccccc3O)C2=O)cc1	74.8
CN1CCN(c2ccc(NC(=O)c3cccs3)cc2)CC1	-87.6*
CC(=O)Nc1ccc(N/C=C/C(=O)c2ccc(Br)cc2)cc1	-94.7*
CN(C)C=Nc1ccc2nn(-c3ccccc3)nc2c1	-211.4*
COc1ccc(/C=C/C(=O)c2cc(Cl)ccc2O)c(OC)c1	-79.9*
COc1ccc(C(=O)NNC(=O)c2ccccn2)cc1	79.0
COc1ccc(-c2nc3ccc(C)cn3c2NCc2ccc3c(c2)OCO3)cc1	-119.2*
Cc1cc(/C=C2/C(=O)NN(c3ccccc3)C2=O)c(C)n1-c1ccc(O)cc1	-138.2*
CCn1cc(Cl)c(C(=O)Nc2nccs2)n1	-81.8*
Fc1cccc2sc(Nc3nnc(-c4ccco4)o3)nc12	-109.1*
Cc1ccccc1COc1ccc(/C=N/NC(=O)c2nnn(-c3nonc3N)c2CN2CCC(C)CC2)cc1	-77.7*
CC(C)Oc1cccc(C(=O)Nc2ccc(N3CCN(C)CC3)cc2)c1	-75.6*
COc1cc(C)nc(N2CCCC(C(=O)NC3CCC(C)CC3)C2)n1 (configuration not stated)	-145.7*
O=C(N/N=C/c1ccsc1)c1ccc2ccccc2n1	-96.9*
O=C(N/N=C\c1c(O)ccc2ccccc12)c1ccc(S(=O)(=O)N2CCCCC2)cc1	114.4
O=C(Nc1ccc(NC(=O)c2ccco2)nc1)c1cccnc1	-75.3*
O=C1CCC(C(=O)N2CCCCO2)CN1CCc1ccccc1 (configuration not stated)	-89.2*
SMILES	aSyn UTR act
CC(C)Oc1cccc(-c2cc(C(=O)NC(=S)N(C)c3ccccc3C(=O)O)c3ccccc3n2)c1	-74.7*
CCN(CC(=O)NCc1ccc(F)cc1)C(=O)c1ccc(COc2ccccc2)cc1	-67.4*
BrCCOCCOc1ccc2ccccc2c1	-129.5*
O=C(COC(=O)CNC(=O)c1ccccc1)Nc1nc(-c2ccccc2)cs1	-71.1*
Cc1ccc(NC(=O)c2ccc(OC(=O)COc3ccc(Cl)c(C)c3)cc2)cc1	-115.3*
Cc1ccsc1/C=N\NC(=O)c1ccc2c(c1)OCO2	-96.9*
Cc1ccc(NC(=O)NC(=S)NC(=O)c2ccccc2)cc1	-125.3*
Cc1cc(C(=O)COC(=O)c2ccc(Cl)c(S(N)(=O)=O)c2)c(C)n1CC1CCCO1 (configuration not stated)	-104.0*
COc1cccc(C(=O)Nc2ccc3c(c2)OCO3)c1OC	-128.1*
O=C(NC1=NCCS1)c1ccc(-c2ccc(Cl)cc2)o1	-191.3*
Cc1ccc(NC(=O)c2ccc(OC(=O)COc3ccc(Cl)cc3C)cc2)cc1	-79.5*
Cc1ccc2c(c1)COc1c3ccc(C(=O)N[C@@H](C)CO)cc3nn1-2	-154.1*
CC(=O)c1sc(NC(=O)c2ccc(F)cc2)nc1-c1ccccc1	-95.0*
Cc1csc(NC(=O)Nc2ccc(Cl)cc2)n1	-114.8*
CC(=O)N1N=C(c2ccc(C)o2)CC1c1ccc(Br)cc1 (configuration not stated)	-198.9*
O=C(Nc1ccc2c(c1)OCO2)C1COc2ccccc2O1 (configuration not stated)	-177.1*
CCC(=O)NC(c1cccs1)c1ccc2cccnc2c1O (configuration not stated)	79.6
Fc1cccc2sc(Nc3nc4cc5c(cc4s3)OCCO5)nc12	-78.1*
O=C(Nc1ccc(N2CCCC2)c(Cl)c1)c1ccco1	-113.2*
Cc1nc(NC(=O)c2ccccc2)nc2cc3c(cc12)OCO3	-127.2*
O=C(Nc1ccc(N2CCOCC2)cc1)c1ccc([N+](=O)[O-])o1	-103.3*
N#Cc1ccc(/C=C(\C(=O)C(=O)O)c2ccc3ccccc3n2)cc1	-76.5*
COc1ccc(COC(=O)c2cc([N+](=O)[O-])ccc2N2CCOCC2)cc1F	68.3
Cc1cc(C(=O)O/N=C(\N)c2ccc(C(C)(C)C)cc2)no1	-223.3*
COc1ccc(C(=O)N/N=C/c2ccc(SC)cc2)cc1	-64.7*
SMILES	aSyn UTR act
S=C(NNC(=S)Nc1ccccc1)Nc1ccccc1	-145.3*
CC1(C)Cc2nc3sc(C(=O)NCCCO)c(N)c3cc2CS1	-92.3*
CCCc1ccc2oc(C(=O)N(C)Cc3nccs3)c(C)c2c1	-148.8*
CCOC(=O)c1ccccc1NC(=O)CSc1nc2ccccc2o1	-87.6*
Cc1ccc(CNC(=O)c2ccc(Cn3cc(-c4ccc(C)cc4)nc3-c3ccncc3)cc2)cc1	-176.6*
O=C(Nc1ccccc1F)Nc1ccccc1F	-238.8*
O=C1NC(=S)N/C1=C/c1cccc2ccccc12	-129.3*
COc1ccccc1NC(=O)Cn1nnc(-c2ccccc2NC(=O)c2cc3ccccc3oc2=O)n1	-118.9*
CCCC(=O)Nc1ccc(-c2nc3cc(C)c(C)cc3o2)cc1	-110.4*
COc1ccc(NC(=S)Nc2ccccn2)c(OC)c1	-152.7*
CN(C)c1ccc(N=Cc2nc(-c3ccccc3)oc2OC(=O)c2ccccc2)cc1	-115.4*
O=C(N/N=C/c1ccc2c(c1)OCO2)C1CC1	-66.7*
CN(C)c1ccc(N=Nc2ccc(C(=O)O)cc2)cc1	64.0
CN(C)/C=C/C(=O)c1cnc(-c2ccccc2Cl)s1	-127.5*
